IMPase Li inh: IMPase inhibition in cells with lithium potentiation; Potency, µM (titrated, usually from 59.4 µM), usual class: inhibitors; actives 0.35% (n = 210,000); CHO-M1 cells, IP1 TR-FRET (IP-One), carbachol + lithium;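 also: IP1 builds up when IMPase is blocked and the TR-FRET signal falls; nearly all actives have a fitted effect of over 50% in size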
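CHO-M1, 2000 cells/well, 16–30 h culture; cpd + low Li+, 30 min 37C; lysis with d2-IP1/Eu-anti-IP1 Ab, 10 min RT; TR-FRET 665/620 ratio and 620 channel; AC50 via Hill.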
IMPase cell inh: cell-permeable inhibitors of inositol monophosphatase (IMPase) | P97697 | CHO-M1 cells, IP1 accumulation, HTRF TR-FRET ratio | inhibition (IP1 accumulation), % at 46.1 µM | 120,000 tested, under 10 active; active = well fitted curve in the direction sought with a large enough effect in the signal ratio, not every such curve was filed as active; inconclusive = small, poorly fitted or top-dose-only effect, or a change in a side signal; inactive = no such curve, though single readings can be large or run the other way; the % refers to the signal ratio;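 also: cells stimulated with carbachol in lithium chloride buffer; higher means more IMPase inhibition seen as more IP1 and lower FRET ratio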
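Cellular IMPase inhibition is scored as a rise in cytosolic IP1, detected by competitive TR-FRET between d2-labelled IP1 and a europium anti-IP1 antibody. M1-expressing CHO cells were stimulated with carbachol for 30 min at 37C, with lithium (50 mM LiCl) present in the buffer.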
HTT cytoprotect: cytoprotection in Huntington HTT-Q103 PC12 cell model; PC12 HTT-Q103 induced, cytoprotection, ATP luminescence, 40 h; Potency, µM (top dose mostly 56.4 µM), actives largely listed as activators; actives 0.14% (n = 230,000); also: nearly all actives have a fitted effect of over 45% in size
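Compounds added alongside 100 nM tebufenozide, which induces toxic Q103 huntingtin exon 1-GFP in stable PC12 cells; surviving cells quantified by luminescent ATP measurement. Medium: phenol red-free DMEM, 5% equine and 5% calf serum.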
HTT aggregate: reduces HttQ103-GFP aggregates in PC12 cells. actives 1.1% (n = 220,000). AID 1688. PC12 HttQ103-GFP aggregates, Acumen cytometry, 40 h. Potency, µM (series often up to 46.1 µM), usual class: inhibitors; also: nearly all actives have a fitted effect of over 60% in size
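Read-out: GFP aggregate count by laser scanning cytometer (488 nm excitation, 500-530 nm emission, 1–25 µm objects >6 SD above background). Cells: PC12, inducible HTTex1-Q103-GFP, 100 nM tebufenozide; compounds titrated.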
PNC inhibitor: perinucleolar compartment assembly inhibition; PC3M PTB-GFP, PNC prevalence imaging, 16 h; stronger effect = lower value; activity change (PNC), negative = inhibition, % at 10 µM; actives 3.1% (n = 140,000);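 active = readout at or below -70, meaning at least 70% loss of cells showing the perinucleolar compartment, a nuclear body marking cancer cells; inconclusive = readout between -30 and a set limit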
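Compounds are pinned in duplicate onto adhered PC3M cells stably expressing GFP-tagged PTB and incubated 16 h at 37 C. Cells are then fixed, nuclei stained with Hoechst, and PNC-positive cells counted.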
NPSR antag: neuropeptide S receptor (human) antagonism, cAMP; Q6W5P4; CHO-NPSR cells, cAMP TR-FRET, antagonist mode; Potency, µM (doses to about 38.3 µM), actives largely listed as inhibitors; actives 1% (n = 220,000); AID 1461; also: nearly all actives have a fitted effect of over 50% in size
Target sequence (Q6W5P4 whole entry, looked up): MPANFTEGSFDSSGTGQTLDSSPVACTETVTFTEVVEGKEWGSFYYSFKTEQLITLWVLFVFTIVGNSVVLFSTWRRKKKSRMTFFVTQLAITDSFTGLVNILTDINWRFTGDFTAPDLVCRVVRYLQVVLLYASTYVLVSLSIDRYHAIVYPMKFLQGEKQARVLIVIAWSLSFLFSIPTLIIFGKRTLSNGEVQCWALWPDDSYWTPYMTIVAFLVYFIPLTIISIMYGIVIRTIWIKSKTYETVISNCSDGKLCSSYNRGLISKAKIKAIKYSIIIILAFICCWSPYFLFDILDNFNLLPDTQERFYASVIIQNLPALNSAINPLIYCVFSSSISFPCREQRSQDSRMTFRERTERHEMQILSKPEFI
Each line names hits and unclear results; the compound was inactive in the other large screens. Compounds with a hit are over-represented: about 3.4% of the library has one in this group of screens. Unless noted, calls follow the shape of the dose curve; as a rule, active = well fitted curve in the direction sought with a large enough effect; inconclusive = small, poorly fitted or top-dose-only effect, or another doubt; inactive = no such curve, though single readings can be large; an effect the other way counts as inactive or inconclusive.

Cc1ccc(-n2c(-c3ccccc3)c[n+]3c2CCC3)cc1	HTT aggregate 8.9µM (no result: IMPase cell inh, PNC inhibitor)
NC(C(=O)N[C@@H]1C(=O)N2C(C(=O)O)=C(Cl)CS[C@H]12)c1ccccc1 (stereo partly drawn)	none (no result: IMPase cell inh, HTT cytoprotect, HTT aggregate, PNC inhibitor)
CCOc1ccc(CCNC(=O)C(CCC(N)=O)NC(=O)OCc2ccccc2)cc1OCC (stereo not drawn)	none (no result: IMPase cell inh, PNC inhibitor)
COC(=O)CSc1nc(C)c2c(n1)CCCC2	none (no result: IMPase cell inh, HTT cytoprotect, HTT aggregate, PNC inhibitor)
CCC(CC)C(=O)Nc1cccc(C(=O)NCCc2ccc(S(N)(=O)=O)cc2)c1	PNC inhibitor -101
COC(=O)c1ccc(CNC(=O)c2ccc(COc3ccccc3)cc2)cc1	PNC inhibitor -100 (no result: IMPase cell inh)
C=CCn1c(O)c(N=NC(=O)OC(C)(C)C)c2ccccc21	PNC inhibitor -100
O=c1c(-c2ccc(F)cc2)nc2cnc(N3CCNCC3)nc2n1C1CC1	none (no result: IMPase cell inh, HTT aggregate, PNC inhibitor, NPSR antag)
Cc1nc(NC(=O)/C=C/c2ccccc2)sc1C(=O)N1CCCCC1	none (no result: IMPase cell inh, PNC inhibitor)
O=C(NC1CCCCC1)NC1CCCCC1	none (no result: IMPase cell inh, HTT aggregate, PNC inhibitor, NPSR antag)
Cc1ccc2[nH]c(=O)c(CN(Cc3ccc4c(c3)OCO4)Cc3nnnn3C3CCCC3)cc2c1	NPSR antag 13µM
COCCNC(=O)C(c1ccc(Cl)cc1)N(CCOC)C(=O)CCC(=O)Nc1nccs1 (stereo not drawn)	none (no result: IMPase cell inh, PNC inhibitor)
Cc1ccc(S(=O)(=O)NCc2ccncc2)cc1	HTT aggregate 3.5µM
Cc1nnc(SCC(=O)N2CC(=O)Nc3ccccc32)n1-c1ccccc1	none
NNC(=O)c1ccc(COc2ccccc2)cc1	none
Cc1ccc(CSc2nnc(CNc3ccc(F)cc3)o2)cc1	none (no result: IMPase cell inh, PNC inhibitor)
N=C(N)c1ccc(N2CCN(C3CCN(CC(=O)O)CC3)CC2)cc1	none (no result: IMPase cell inh, HTT aggregate, PNC inhibitor, NPSR antag)
Cc1cc(C)n2nc(SCC(=O)Nc3ccccc3)nc2n1	none (no result: PNC inhibitor)
O=CN1CCc2c([nH]c3ccccc23)C1c1cccc2cccnc12 (stereo not drawn)	none (no result: IMPase cell inh, HTT aggregate, PNC inhibitor, NPSR antag)
COCCn1nc2cc(C(=O)NCc3cc(C(F)(F)F)cc(C(F)(F)F)c3)ccc2c1OC	HTT cytoprotect 0.71µM
C=CCc1cccc(/C=N/NC(=O)CCCNc2ccc(C)cc2)c1O	HTT aggregate inconclusive, PNC inhibitor inconclusive
CCCC(=O)Nc1ccc(Oc2ccc(NC(=O)CCC)cc2)cc1	PNC inhibitor -100
CC(=O)OC1CCC2(C)C(=CCC3C2CCC2(C)C3C[C@@H]3O[C@]32C(C)=O)C1 (stereo partly drawn)	none (no result: HTT aggregate, PNC inhibitor, NPSR antag)
CC(C)CC(=O)Nc1ccc(Nc2ccccc2)cc1	PNC inhibitor -100
COc1cccc(-c2nc(NC3CCNCC3)c3ccccc3n2)c1	none (no result: IMPase cell inh, HTT aggregate, PNC inhibitor, NPSR antag)
O=C(Cn1nc(C(=O)O)c2ccccc2c1=O)Nc1ccc2c(c1)C(=O)c1ccccc1C2=O	none (no result: IMPase Li inh, IMPase cell inh, PNC inhibitor)
CC(C)c1ccc(-c2nc(N3CCCCC3)[nH]c(=O)c2C#N)cc1	none
COc1ccc(NC(=O)c2cc(S(=O)(=O)N(Cc3ccccc3)c3ccccc3)ccc2Cl)cn1	none (no result: IMPase cell inh)
CCOC(=O)c1sc(NC(=O)c2cc(-c3ccccc3)nc3ccccc23)c(C#N)c1C	HTT aggregate 7.08µM
COc1cccc(N2CCN(c3c(C#N)c(C(F)(F)F)nn3C)CC2)c1	HTT aggregate 11µM
CCOc1ccc(Cc2nnc(N)s2)cc1OCC	PNC inhibitor -86
COc1ccc(NC(=O)CSc2c3c(nc4ccccc24)CCCC3)c(OC)c1	PNC inhibitor -113.0 (no result: IMPase cell inh)
C=CCc1cccc(/C=N/NC(=O)CNc2ccccc2OC)c1O	HTT aggregate 20µM (no result: IMPase cell inh, PNC inhibitor)
O=C(Nc1cc(S(=O)(=O)N2CCOCC2)ccc1O)c1ccc(NS(=O)(=O)c2ccc(Cl)s2)cc1	HTT aggregate inconclusive, PNC inhibitor -134 (no result: IMPase cell inh)
O=C(c1cc(-c2cccc(O)c2)on1)N1CCCCC1	PNC inhibitor inconclusive
COCCn1c(CN2CCN(c3cccc(Cl)c3)CC2)nc2c1c(=O)n(C)c(=O)n2C	HTT aggregate 20µM, PNC inhibitor inconclusive
Cc1cc(C)n2nc(SCc3nnc(SCc4ccccc4C)s3)nc2n1	HTT aggregate 13µM, PNC inhibitor inconclusive
COC(=O)CCSCC(=O)N1N=C(c2ccc(Br)cc2)CC1c1cccc(OC)c1OC (stereo not drawn)	NPSR antag inconclusive (no result: IMPase cell inh, PNC inhibitor)
Cc1cccc(C)c1N=C1SC(CC(=O)Nc2c(C)cccc2C)C(=O)N1CCc1ccccn1 (stereo not drawn)	PNC inhibitor -112 (no result: IMPase cell inh)
